From PubChem BioAssay AID1578 (Sanford-Burnham Center for Chemical Genomics, 2009)
Values joined by “and” are separate entries in the source; they are usually repeats but may differ in a detail not shown here. Equal values may be shown once. Among all 290,000 compounds or so, about 3,000 (1%) were called active. Many of the other results were omitted from the sample, so actives are more common in it than they were. Unmarked numbers belong to inactive results. No stated cut-off is given here; in the data, active means inhibition mostly above about 36% (no sharp cut-off); inactive means mostly below about 34%.

Assay: inhibition of NOD1-driven NF-kB reporter – cell-based, luminescence, uHTS, primary screen (AID 1578);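 further: HEK-293T reporter cells stimulated with the NOD1 agonist gamma-tri-DAP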
Settings: NOD1-driven NF-kB luciferase reporter cells, at 4 µM, stronger effect = higher value

SMILES	inhibition
O=C(COc1ccccc1)Nc1ccccc1NS(=O)(=O)c1cccs1	15.4%
CCN1CCN(CC(=O)N2N=C(c3cccs3)CC2c2ccc(C)cc2)C(=O)C1=O (stereo not given)	-19.6%
C(=C\c1ccc2ccccc2n1)/c1ccccc1	0%
COc1ccc(OC(C)C(=O)N2CCCc3ccccc32)cc1 (stereo not given)	-45.6%
COc1ccccc1-n1c(-c2ccccc2)c[n+]2c1CCc1ccccc1-2	52.9% (active) and 68.6% (active)
O=C1/C(=C/c2ccc([N+](=O)[O-])cc2)C=C(c2ccccc2)N1c1ccccc1	-31.4%
CCc1c(C)nc(Nc2nc(C)c3cc(OC)ccc3n2)[nH]c1=O	-42.8%
CCOC(=O)/C(C#N)=C\c1cccnc1	-19.2%
O=C(Nc1ccc(F)cc1)N(Cc1cccs1)Cc1cc2cc3c(cc2[nH]c1=O)OCO3	-9.6%
CCN1C=CC(=C2C(=O)c3ccccc3C2=O)C=C1	90.4% (active)
CCc1cc(-c2[nH]ncc2-c2ccc3c(c2)OCO3)c(O)cc1O	97.7% (active)
COc1ccc(NC(=O)CSc2nc3nc(-c4cccs4)cc(C(F)(F)F)c3c(=O)[nH]2)c(OC)c1	31.6%
CC(=O)c1cccc(NC(=O)c2ccc(C(=O)Nc3cccc(C(C)=O)c3)nc2)c1	-11.1%
O=C(NNC(=O)c1cc(Br)ccc1Cl)c1csc(N2CCOCC2)n1	-14.6%
O=C(CSc1nnc(CNC(=O)c2ccc(F)cc2)o1)NCCc1ccccc1	-16%
Cc1cc(C)c(C#N)c(SCc2nnc(-c3ccccc3[N+](=O)[O-])o2)n1	-26%
COC(=O)c1cn(-c2ccccc2)nc1-c1ccccc1	-4.9%
O=C1CC(c2ccccc2F)c2cc3c(cc2N1)CCC3 (stereo not given)	8.6%
C#CCOC(=O)c1cc(Cl)c(=O)n(Cc2ccc(Cl)cc2Cl)c1	12.3%
Cc1[nH]n(-c2ccccc2)c(=O)c1/C=N/N1C(=O)c2ccc3c4c(ccc(c24)C1=O)CC3	90.8% (active)
O=S(=O)(NCc1ccc(F)cc1)c1ccc(-n2cnnn2)cc1	-14.1%
O=[N+]([O-])/C=C/c1ccc2c(ccn2Cc2ccccc2)c1	-4.4%
COc1ccc(CN2CCCC(C(=O)c3ccc(Cl)cc3)C2)cc1Cn1cccn1 (stereo not given)	-12.4%
NC(=O)c1cc2ccccc2o/c1=N\NC(=O)c1ccc(F)cc1	-3.2%
Cc1ccc(CNC(=O)CCSCc2ccccc2C)cc1	-14.9%

SMILES	inhibition
CCCCn1c(NC(C)=O)c(C#N)c2nc3ccccc3nc21	22.5%
O=C(CS(=O)c1ccc(C(F)(F)F)cc1[N+](=O)[O-])Oc1ccc(Cl)cc1 (stereo not given)	15.4%
CCOc1ccc(C(=O)O/N=C(\N)c2ccccn2)cc1	20.4%
C/C(=N\NC(=O)c1c(Br)cnn1C)c1ccc(NC(=O)c2ccc(F)cc2)cc1	-45.8%
COc1cccc(Nc2nc(N)nc(CCl)n2)c1	-7.5%
CCOc1ccc(C(=O)CCN2CCCCC2)cc1	44%
C=C(C)CN(CC)C(=O)CC1C(=O)NCCN1CC(C)(C)C (stereo not given)	-7.4%
COc1ccc(CCNC(=S)NC(=O)c2cccc(Cl)c2)cc1OC	-2.1%
O=C(c1cc2sccc2n1Cc1ccc(F)cc1)N1CCCc2ccccc21	-9%
CCOc1ccc(/C(O)=C2/C(=O)C(=O)N(c3ncccn3)C2c2ccccc2)cc1 (stereo not given)	91.5% (active)
COc1ccc(NC(=O)c2cc([N+](=O)[O-])ccc2O)cc1	99.1% (active)
CCOC(=O)c1c(CN2CCN(C)CC2)n(-c2ccccc2)c2cc(Br)c(O)cc12	-4%
CCn1c(SCC(=O)N/N=C(\C)c2ccco2)nnc1-c1ccccc1	-25.7%
COc1ccccc1C(=O)NC(=S)Nc1ccc2[nH]c(=O)[nH]c2c1	-36.5%
Cc1[nH]n(-c2cccc3ccccc23)c(=O)c1/C=N/NC(=O)c1cccc([N+](=O)[O-])c1	-8.2%
O=C1c2[nH]nc(-c3ccccc3O)c2C(c2ccc(F)cc2)N1Cc1ccco1 (stereo not given)	53.4% (active)
CSc1cccc(NC(=O)C(=O)NCc2ccccc2)c1	-4.7%
CCOc1c(Br)ccc2c1sc1nc[nH]c(=O)c12	66.7% (active)
Cc1cccc(COCC(CC(C)C)N2CCN(C(=O)c3ccc(C(F)(F)F)cc3)CCC2=O)c1 (stereo not given)	-5.2%
C=CCN(c1ccccc1)S(=O)(=O)c1ccc(Cl)c(C(=O)OCC(=O)N(C)C2CCS(=O)(=O)C2)c1 (stereo not given)	-31.4%
c1ccc(Cc2nnc3sc(C4COc5ccccc5O4)nn23)cc1 (stereo not given)	107% (active)
CC1=CC(C)(C)N(C(=O)CN2C(=O)c3ccccc3C2=O)c2ccccc21	-18.1%
CCOc1ccc(CCNC(=O)c2cc3sccc3n2CC)cc1OCC	49.7% (active)
CN1CCN(CCCNC(=O)Cn2nc(-c3ccccc3)ccc2=O)CC1	-20.1%
NC(=O)CSc1nc(C23CC4CC(CC(C4)C2)C3)nc2ccccc12	58.4% (active)

SMILES	inhibition
Cc1ccc(NC2=Nc3ccccc3N3C2=Nc2c(c(C)nn2-c2ccccc2)C3c2ccc(O)c(O)c2)cc1 (stereo not given)	2.5%
CCCCOc1ccccc1/C=N/NC(=O)CC#N	-26.1%
CC(C)CNS(=O)(=O)c1ccc(CCC(=O)Nc2cc(Cl)ccc2Oc2ccccc2)cc1	23.4%
CCSc1nsc(NC(=O)Nc2ccc(F)cc2F)n1	26%
O=C(/C(=N\Nc1ccccc1)Sc1nnnn1-c1ccccc1)c1ccccc1	93.1% (active)
CC(=O)Nc1ccc(NC(=O)C(C)Sc2nnc(-c3cccs3)o2)cc1 (stereo not given)	-14.2%
CCc1nc2ccccc2c(C(=O)OCC(=O)Nc2ccc(S(=O)(=O)N3CCOCC3)cc2)c1C	-22%
COc1cc2c(cc1OC)C(C1C(=O)CCCC1=O)N(C(=O)CCl)CC2 (stereo not given)	-8%
C[C@@H]1CC[C@@]2(O[C@H](CCO)C[C@@H](O)[C@@H]2O)O1	-47.3%
COc1ccc(Oc2cnc3ccccc3n2)cc1	60.3% (active)
CN1/C(=C\C(=O)C[n+]2ccc3ccccc3c2)C(C)(C)c2ccccc21	47% (active)
O=C(NCCCCCCNC(=O)OC1CCS(=O)(=O)C1)OC1CCS(=O)(=O)C1 (stereo not given)	9.3%
Cn1c(-c2ccc(F)cc2)cnc1SCC(=O)N1CCCCC1	-31.8%
Cc1cc(N2CCC(C(N)=O)CC2)nc(-c2ccccc2)n1	2%
N#Cc1c(-c2ccccc2)nc(SCc2cccc(Cl)c2)[nH]c1=O	18.9%
CC(=O)Nc1ccc(NC(=O)/C=C/c2cccc(C(F)(F)F)c2)cc1	-14.7%
O=C(Nc1cccc(Cl)c1)c1cccnn1	-9.2%
O=C(Nc1cccc(Cl)c1)c1cc(N=Nc2ccc([N+](=O)[O-])cc2Cl)ccc1O	95.3% (active)
COC(=O)c1c(-c2ccccc2)csc1NC1=NS(=O)(=O)c2ccccc21	82.4% (active)
Cc1ccc(C(C#N)c2ccc3c(C(F)(F)F)cc(C(F)(F)F)nc3n2)cc1 (stereo not given)	30%
CCOC(=O)c1c(CSc2ccc(C)cc2)n(C)c2cc(Br)c(O)c(CN(C)C)c12	-29.9%
CN(C(=O)n1cnc2ccccc21)c1ccccc1	-29.2%
O=S(=O)(c1ccccc1)c1ncc(C(F)(F)F)cc1Cl	50.2% (active)
CCN(CC)C(=O)CSc1nc2ccccc2c(=O)n1OC(C)C	8%
CC(NC(=O)Cn1nc(C(=O)O)c2ccccc2c1=O)C12CC3CC(CC(C3)C1)C2 (stereo not given)	-19.8%

SMILES	inhibition
COc1cc(/C=C/C(=O)c2ccc3c(c2)OCO3)cc(Cl)c1O	13.2%
Cc1ccc(S(=O)(=O)/N=C(\CN2CCOCC2)N2CCOCC2)cc1	0.6%
COc1cccc(CNC(=O)CCl)c1	73.9% (active)
COc1ccc(-c2nnc(-c3cccnc3)o2)cc1OC	-21.1%
O=C(N/N=C/c1ccccn1)c1ccc(Br)cc1	103% (active)
Cc1cccnc1NC(=O)c1cccc(S(=O)(=O)N2CCCc3ccccc32)c1	-13%
COc1cc2c(cc1OC)C(c1ccccc1)N(C(=O)c1ccco1)CC2 (stereo not given)	3.6%
COc1cccc(NC(=S)N2C3CCCC2CC(NC(=O)C2CC2)C3)c1 (stereo not given)	-11.4%
CCOC(=O)C1(Cc2ccccc2)CCN(Cc2ccc(C)s2)CC1	-14.9%
c1cncc(-c2nnc3sc(C4CCCCC4)nn23)c1	-14.1%
Cc1ccc(C)c(NC(=O)C2CC(O)CN2C(=O)OCc2ccccc2)c1 (stereo not given)	4.8%
COc1ccc(C(=O)Nc2ccc(CN3CCCCC3)cc2)cc1	-37.1%
Cc1ccc(S(=O)(=O)N2CCN(C(=O)CSc3nnc(-c4ccco4)o3)CC2)cc1	-19%
CCCCCn1c2c(c(=N)c3ccccc31)CCC2	-13.6%
O=C(N/N=C/c1ccccn1)c1cccc([N+](=O)[O-])c1	20%
CCOc1ccc(-c2nnc(NC(=O)Cc3ccc(OC)cc3)o2)cc1	-18.3%
COc1ccc(-c2[nH]ncc2CN2CCC(C(=O)N3CCOCC3)CC2)c(F)c1	-28.9%
CSc1cccc(NC(=O)CCn2c(=O)c3cccn3c3cccnc32)c1	-16.4%
O=C(O)COc1ccccc1/C=N/NC(=O)c1cc(-c2ccccc2)nc2ccccc12	-11.3%
CC(C)(C)c1ccc(Oc2ccc(N)cc2)cc1	82% (active)
CCN(CC)S(=O)(=O)c1ccc(NS(=O)(=O)c2ccc(F)cc2)cc1	9.7%
COc1ccc(NC(=O)CSc2[nH]c(=O)cc(C)c2C#N)cc1OC	-23.7%
COC(=O)c1c(NC(=O)CN2C(=O)NC3(CCC(C(C)(C)C)CC3)C2=O)sc2c1CCCCC2 (stereo not given)	-10.4%
CCCCC(=O)Nc1nc2c(s1)COc1ccccc1-2	62.4% (active)
N#CC(C#N)=C1C=CC=CN1/C(=C\c1ccco1)C(=O)c1ccccc1	-25.3%
